Most compounds without a hit are left out; they make up all but 3.8% or so of the library.
HSF-1 act = increases HSF-1 driven luciferase reporter signal; NIH3T3-HGL HSF-1 luciferase reporter, MG132, 8 h; 100% = twice DMSO control signal; activation, % at 9 µM; actives 1.7% (n = 300,000); AID 504408;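 active = mean replicate activation of at least 50% with a set share of replicates each reaching 50%; inconclusive = only one of those two conditions met; inactive = mean below 50% and too few replicates reaching it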;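 also: 0% = median of the neutral control wells and 100% = twice that signal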
HSF1 inhib = HSF1 inhibition; actives 0.77% (n = 300,000); activity change, negative = inhibition, % at 7.5 µM (by protocol); NIH3T3-HGL HSE-luciferase, MG132-induced, luminescence 8 h; stronger effect = lower value; AID 2098;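 active = more than half of replicate wells show activity change below -50%, luminescence cut by over half; inconclusive = some wells, but at most half, below -50%; inactive = no replicate well below -50%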;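 also: luciferase reports HSF-1 transcriptional activity via heat shock element; 0% = median of DMSO wells and -100% = zero luminescence signal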
Wnt act = Wnt/beta-catenin pathway activation | Wnt/beta-catenin reporter cell assay, activator, plate reader | activation, % at 9.35 µM | actives 1.2% (n = 300,000); in the data active = activation above about 30%, passing the limit was not always enough; inconclusive = no clear call, values can overlap the other calls;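 also: 0% = neutral control wells and 100% = positive control wells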
MITF act = activators of MITF-driven TRPM1 promoter activity in SK-MEL-5 cells; actives 0.75% (n = 300,000); SK-MEL-5 TRPM1-promoter luciferase, 24 h; % of positive control, neutral wells = 0; activation, % at 12.5 µM;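 active = mean activation of at least 80% with every replicate also reaching 80%; inconclusive = mean reaches 80% but some replicate falls short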;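 also: 0% = neutral control wells and 100% = parthenolide positive control wells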
esBAF inh = inhibitors of esBAF chromatin remodeling in mouse ES cells; Bmi1-luciferase knock-in reporter, 24 h; 100% = twice the neutral-well signal; reporter increase, % at 12.5 µM; actives 2% (n = 350,000); in the data active = activation above about 40%; inconclusive = no clear call, values can overlap the other calls;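 also: 0% = median of the plate's neutral control wells and 100% = double that signal; a rise in the Bmi1 reporter signal indicates esBAF inhibition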
esBAF Ring1 qPCR = esBAF inhibition confirmed by Ring1 de-repression; AID 743176; 550 tested, under 10 active; mouse ESC E14, Ring1 mRNA RT-qPCR fold change; shares compounds with esBAF inh; fold change at 33 µM;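 active = Ring1 gene expression raised more than 2-fold over untreated cells in both replicates at either tested dose; inconclusive = only one replicate above 2-fold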;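 also: Ring1 transcript normalised to actin housekeeping signal by TaqMan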
Fgf4 repress = esBAF inhibition confirmed by Fgf4 repression; shares compounds with esBAF inh; mouse ESC E14, Fgf4 mRNA qPCR fold change; stronger effect = lower value; Fgf4 expression fold change at 33 µM; actives 4% (n = 550); AID 743177;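 active = Fgf4 expression under 0.8 fold of control in both repeat measurements at one or both tested doses; inconclusive = under 0.8 fold in just a single repeat measurement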;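 also: Fgf4 transcript normalised to actin in duplex TaqMan qPCR; cells exposed to compound for 24 h before lysis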
esBAF Bmi1 qPCR = esBAF inhibition confirmed by Bmi1 de-repression; AID 743180; shares compounds with esBAF inh; mouse ESE14 ES cells, Bmi1 mRNA qPCR fold; stronger effect = higher value; 550 tested, under 10 active; fold change at 33 µM;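 active = Bmi1 expression fold change above 6 at either tested concentration, seen in replicate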
A549 tox SP = A549 cell cytotoxicity; shares compounds with esBAF inh; 550 tested, under 10 active; plate reader; cell viability change % (negative = cytotoxic), % at 25 µM, hits read low; call rule not given here
HepG2 cytotox SP = HepG2 cell cytotoxicity at single point; plate reader; stronger effect = lower value; activity change, negative = inhibition, % at 25 µM; shares compounds with esBAF inh; actives 4% (n = 550); in the data active = activity change below about -50%
HEK293 cytotox SP = kills or reduces viability of HEK293 cells. HEK293 cytotoxicity, plate reader. actives 3% (n = 550). activity change, negative = inhibition, % at 25 µM, hits read low. AID 743190. shares compounds with esBAF inh; in the data active = activity change below about -38%, passing the limit was not always enough
Numbers without * were called inactive; u = inconclusive; x = no result shown.

SMILES	HSF-1 act	HSF1 inhib	Wnt act	MITF act	esBAF inh	esBAF Ring1 qPCR	Fgf4 repress	esBAF Bmi1 qPCR	A549 tox SP	HepG2 cytotox SP	HEK293 cytotox SP
Oc1ccc(-c2nccc(-c3ccccn3)n2)cc1	19	14	24	101*	60*	1.3	1	1.4	2	9	11
O=C(NC1CCCCCCC1)c1c(O)c2ccccc2[nH]c1=O	-5	7	x	100*	91*	1.1	0.92	1.3	-6	18	-18
Cn1c(O)c(/C=C2\C=Nc3ccccc32)sc1=Nc1ccc(C(=O)O)cc1	-6	3	-5	-28	-3	x	x	x	x	x	x
O=c1c2ccccc2oc2cc(-c3ccc4cc[nH]c4c3)ccc12	x	x	38*	129*	71*	1.3	0.92	1.6	-3	0	9
COc1ccc(-c2csc(C(O)c3ccccc3)n2)cc1 (configuration not stated)	x	x	-3	x	92*	1.4	u	1.6	-2	4	-10
CCN(CC)c1ccc(CNc2ccc3c(c2)ncn3CC)cc1	-3	5	0	x	x	x	x	x	x	x	x
C[C@H](CO)N1C[C@H](C)[C@@H](CN(C)C(=O)Cc2ccccc2)OCCCC[C@H](C)Oc2ccc(NC(=O)Nc3ccc(F)cc3)cc2C1=O	x	x	x	x	-4	x	x	x	x	x	x
O=C(c1cccs1)N(C(=O)c1cccs1)c1ccc(Br)cn1	15	16	56*	30	65*	0.73	0.97	1.6	-9	-37	-6
O=C(CCN1C(=O)/C(=C/C=C/c2ccccc2)SC1=S)Nc1cccnc1	-7	5	21	52	67*	1.2	0.59*	4	-10	-5	-5
Clc1ccc(N/N=C/c2cccnc2)cc1	25	7	x	u	70*	1.1	0.96	1.8	0	-11	-12
c1ccc(-c2csc(Nc3cccnc3)n2)nc1	14	8	x	57	61*	1.1	1.1	1.3	-15	-14	-6
CCOC(=O)C1=C(c2ccccc2)NC(=O)NC1c1cc(Br)c(O)c(OC)c1 (configuration not stated)	79*	32	0	-4	5	x	x	x	x	x	x
CC1(C)CNC(=O)c2sc(NC(=O)c3ccccc3)nc2C1	34	12	0	91*	84*	1.1	1	1.5	-2	-26	-24
CCCC(=O)Nc1ccc2c(c1)C(=O)N(C)[C@@H]1CC[C@@H](CC(=O)NCc3ccccc3F)O[C@H]1CO2	x	x	x	x	-3	x	x	x	x	x	x
CO[C@H]1CN(C)C(=O)c2ccc(NS(=O)(=O)c3ccccc3)cc2OC[C@@H](C)N(Cc2ccccn2)C[C@@H]1C	x	x	x	x	0	x	x	x	x	x	x
CCOc1cc(/C=C/c2ccc3cccc([N+](=O)[O-])c3n2)ccc1O	4	-5	14	4	x	x	x	x	x	x	x
Fc1ccc2nc(-c3ccccc3)ccc2c1	x	x	18	x	60*	1.1	0.82	1.7	-4	-58*	-6
CC(C)c1cn(CC[C@H]2CC[C@@H](NC(=O)C3CCCCC3)[C@H](CO)O2)nn1	x	x	x	x	0	x	x	x	x	x	x
CS(=O)(=O)c1ccccc1C(=O)Nc1ccc(-c2nc3ccccc3[nH]2)cc1	21	8	18	64	58*	1.2	1.4	2	-3	-18	6
CCN(CC)Cc1c(O)ccc2c(=O)c(-c3ccc(Cl)cc3)coc12	13	1	1	26	13	x	x	x	x	x	x
